VP16 counter: inhibits Gal4-VP16 luciferase reporter, ROR gamma counter-screen. Drosophila S2 Gal4-VP16 UAS-luciferase, luminescence, 20 h. Potency, µM (titrated, usually from 53.6 µM), without a hit: top-dose activity, negative = inhibition, usual class: inhibitors. 310,000 tested, 3.5% active. AID 2546;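 note: Gal4-VP16 expression switched on by copper sulfate through the metallothionein promoter; nearly all actives have a fitted effect of over 50% in size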
ALDH1A1 block: inhibitors of human aldehyde dehydrogenase 1A1; P00352; Purified ALDH1A1, NADH fluorescence, propionaldehyde substrate; Potency, µM (top dose mostly 75.3 µM), for the others: at the highest dose activity, negative = inhibition, hits mostly inhibitors; 220,000 tested, 7.3% active; AID 1030; active = well fitted inhibition curve with a large enough effect, not every such curve was filed as active; inconclusive = small, poorly fitted or top-dose-only effect, or another doubt; inactive = no such curve, though single readings can be large or run the other way;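 note: plate controls were no enzyme wells and a reference inhibitor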
PLK1 PBD block: blocks phosphopeptide binding to human PLK1 polo-box domain; 360,000 tested, 2.8% active; P53350; Plk1 PBD binding of FITC phosphopeptide, fluorescence polarization; Potency, µM, for inactives: max response, negative = inhibition, hits mostly inhibitors; note: series mostly up to about 57 µM; nearly all actives have a fitted effect of over 65% in size
Target sequence (P53350 whole entry, looked up, the tested form may be a part): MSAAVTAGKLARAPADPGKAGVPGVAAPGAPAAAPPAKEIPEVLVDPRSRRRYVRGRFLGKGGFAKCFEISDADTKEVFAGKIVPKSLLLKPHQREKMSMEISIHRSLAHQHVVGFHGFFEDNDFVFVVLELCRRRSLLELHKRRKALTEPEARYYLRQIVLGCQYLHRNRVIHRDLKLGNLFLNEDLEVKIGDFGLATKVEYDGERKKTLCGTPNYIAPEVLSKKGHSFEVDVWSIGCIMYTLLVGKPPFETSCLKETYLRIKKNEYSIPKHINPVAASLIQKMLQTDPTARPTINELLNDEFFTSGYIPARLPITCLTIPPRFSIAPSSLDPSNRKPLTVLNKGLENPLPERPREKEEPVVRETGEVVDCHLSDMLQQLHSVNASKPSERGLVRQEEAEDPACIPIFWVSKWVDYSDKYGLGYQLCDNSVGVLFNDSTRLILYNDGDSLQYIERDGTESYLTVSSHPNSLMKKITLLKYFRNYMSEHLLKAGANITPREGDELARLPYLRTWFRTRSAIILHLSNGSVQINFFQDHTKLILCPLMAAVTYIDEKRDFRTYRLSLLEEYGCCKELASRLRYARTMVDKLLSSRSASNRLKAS
RORg inh: ROR gamma (mouse) transcription inhibition. P51450. Drosophila S2 Gal4-RORgamma UAS-luciferase reporter, 20 h. Potency, µM (highest dose often 53.6 µM), inactives show at the top dose activity change, negative = inhibition, hits mostly inhibitors. 310,000 tested, 5.4% active; note: nearly all actives have a fitted effect of over 60% in size
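A Gal4/UAS one-hybrid system in insect cells: metallothionein-promoter Gal4–ROR gamma fusion plus Photinus luciferase reporter. Copper sulfate 700 uM final, 20 hr ambient incubation, luminescent detection after 10 min with reagent.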
Sfp inh: inhibitors of Bacillus subtilis Sfp phosphopantetheinyl transferase | Q9F4F7 | Biochemical Sfp PPTase activity, qHTS | Potency, µM, without a hit: largest response in the series, negative = inhibition, hits mostly inhibitors | 310,000 tested, 3.5% active | AID 1490;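 note: the enzyme is Sfp with the accession as filed and its product quenches rhodamine fluorescence; 0% = enzyme reaction without inhibitor and -100% = no enzyme wells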
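Reaction rates are the 30-min fluorescence difference (ex 525, em 598 nm) in wells containing 15 nM Sfp, 5 uM rhodamine-CoA and 12.5 uM BHQ-2-YbbR at pH 7.6 with 10 mM MgCl2.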
* marks the source's active call; other numbers are inactive results; ? = inconclusive; . = no result shown; ! = a repeat was not active; [ ] = dose if it differs, or a comment. This is a sample that favours compounds with a hit; in the whole collection about 12% have one here. Unless noted, calls come from the whole dose curve; as a rule, active = well fitted curve in the direction sought with a large enough effect; inconclusive = small, poorly fitted or top-dose-only effect, or another doubt; inactive = no such curve, though single readings can be large; an effect the other way counts as inactive or inconclusive. Unless noted, % is set by controls: 0 for no effect and ±100 for the full control effect; potency is the fitted concentration of half-maximal effect.

SMILES	VP16 counter	ALDH1A1 block	PLK1 PBD block	RORg inh	Sfp inh
O=C(NCc1ccccn1)c1cc(-c2ccccc2)nc2ccccc12	15%	?	-3%	-10%	6%
COc1ccc(C(C)(NC(C)=O)c2nc(-c3cccc(NC(C)=O)c3)cs2)cc1 (centres undefined)	.	.	-2%	.	.
CC1(C(=O)Nc2ccc3c(c2)OCO3)CCN1C(=O)C1CCCCC1 (centres undefined)	.	.	-6%	.	.
O=C(O)C/C(=C\c1cc2c(cc1Br)OCO2)c1nc2ccccc2s1	7%	.	24µM*	-10%	?
Oc1ccccc1/C=N/NC(=S)NC1CC2CCC1C2 (centres undefined)	10µM*	?	-1%	6.3µM*	25%
COc1ccc(Cl)c(Cn2c(NCc3ccco3)nc3c2c(=O)n(C)c(=O)n3C)c1	0.0089µM*	?	-2%	-43%	-16%
CCN(C(=O)COC(=O)/C=C/c1ccc(S(=O)(=O)N2CCc3ccccc32)cc1)C1CCS(=O)(=O)C1 (centres undefined)	-8%	5µM*	-14%	?	21%
CN(C)CC(C)(C)CNS(=O)(=O)c1ccc(Cl)c(Cl)c1	-15%	4%	19µM*!	1%	3%
Cc1n[nH]c(C)c1S(=O)(=O)N1CCCC(C(=O)NC2CCCCC2)C1 (centres undefined)	-2%	0%	-9%	41%	6%
Cc1nn(C)c(C)c1NC(=O)Nc1ccc(Cl)c(Cl)c1	8%	0%	0%	13%	2%
COc1ccc2cc(CN(Cc3ccco3)C(=S)NCC3CCCO3)c(=O)[nH]c2c1 (centres undefined)	-13%	?	-10%	7%	-16%
O=[N+]([O-])C(=C1Nc2ccccc2N1)C(Cl)=C(Cl)Cl	?	6.3µM*	-16%	11µM*	89µM*
Cc1cc(C)c2cc(CN(CCO)Cc3nnnn3Cc3ccc(F)cc3)c(=O)[nH]c2c1	0%	13µM*	-3%	-10%	4%
COc1cccc(C(=O)/C=C/Nc2ccc(S(=O)(=O)Nc3cccc(C(C)=O)c3)cc2)c1	10µM*	?	1%	15%	12%
COc1ccc(C(=O)N2CCC3(CCCN(C(=O)Nc4cccc(F)c4)C3)CC2)cc1	-11%	3%	.	-6%	-5%
CN(C)c1ccc(N2C(=O)CSC2=S)cc1	?	2.2µM*	-14%	?	-35%
CC(C)C1C(c2ccccc2)N(C)C(c2ccccc2)CC1(O)c1ccccc1 (centres undefined)	0%	0%	1%	-26%	21%
CCn1c(SCC(=O)N/N=C/C=C/c2ccco2)nc2ccccc21	16µM*	13µM*	?	?	45µM*
CC(C)CNS(=O)(=O)c1ccc(CCC(=O)NCc2ccco2)cc1	5%	2µM*	-23%	38%	40µM*
O=C(N/N=C/c1ccco1)C(O)C(O)C(=O)N/N=C/c1ccco1 (centres undefined)	-2%	.	-7%	-5%	22%
Cc1cc2oc(=O)cc(-c3ccccc3)c2c(C)c1-c1cccc(N)c1	-14%	25µM*	.	31%	-2%
Cc1ccc(OCC(=O)c2ccc(Cl)s2)c([N+](=O)[O-])n1	20µM*	2.2µM*	?	?	20µM*
Cc1nc2ccc(NC(=O)c3ccc(Cl)c([N+](=O)[O-])c3)cc2s1	?	5%	-3%	25%	1%
Cc1nc(NC(=O)c2c(-c3ccccc3Cl)noc2C)sc1C	?	.	8%	15%	7%
O=c1c2cc(F)ccc2sn1-c1ccccc1Cl	.	.	2.7µM*	.	.
SMILES	VP16 counter	ALDH1A1 block	PLK1 PBD block	RORg inh	Sfp inh
Cc1cccc(Cn2c(O)c(N=NC(=S)Nc3ccccc3F)c3ccccc32)c1	5µM*	?	-4%	3.2µM*	4%
COc1ccc(C(=O)OCC(=O)NCc2ccc3c(c2)OCO3)cc1[N+](=O)[O-]	1%	5µM*	-2%	0%	13%
Cc1nc(NS(=O)(=O)c2ccc(N)cc2)nc(C)c1Br	0%	.	.	25%	27%
CCOC(=O)O[C@@H](C)OC(=O)[C@@H]1N2C(=O)[C@@H](NC(=O)[C@@H](N)c3ccccc3)[C@H]2SC1(C)C	0%[17 µM]	10%[20.9 µM]	.	0%[2.98 µM]	11%
CC(=O)Nc1ccc(Cl)c(C(N)=O)c1	0%	5%	-1%	-6%	13%
c1ccc(-c2cn(-c3ccccc3)c3[n+]2CCS3)cc1	-15%	16%	-6%	28%	5%
COC(=O)c1ccc(C(=O)N2CCCCCC2(C)C(=O)NC(C)C)cc1 (centres undefined)	.	.	-1%	.	.
COC(=O)c1c(NC(=O)C2CC2)sc2c1CCN(C(C)=O)C2	6%	?	-7%	-13%	14µM*
COc1ccc(F)cc1C(=O)C1CCCN(C(=O)C2=C(C)OCCO2)C1 (centres undefined)	-2%	5%	-6%	?	-2%
Cc1ccc(-n2c(CC#N)n[nH]c2=S)c(C)c1	-11%	.	-3%	-41%	-29%
COc1cc([N+](=O)[O-])ccc1-c1ccc(C(=O)Nc2ccc(NC(C)=O)cc2)o1	3%	0.89µM*	-21%	-4%	10µM*
Cc1ccc(S(=O)(=O)NN=C2C3CC4CC(C3)CC2C4)cc1[N+](=O)[O-]	-10%	18µM*	?	-7%	-15%
CCOC(=O)OCC1OC(c2cc(C)cc(C)c2)C=CC1OC(=O)OCC (centres undefined)	-5%[10 µM]	?	.	1%[10 µM]	10%
Cc1cccc2c1-c1sc(C(=O)N3CCCCC3)cc1CO2	?	.	-6%	10µM*	-9%
CC(/C=C1\SC(=S)N(c2ccc(C(=O)O)cc2)C1=O)=C\c1ccccc1	?	.	24µM*	-30%	-13%
CCOc1cc(/C=C2\C(=O)ON=C2C)ccc1OCc1ccccc1	?	3.5µM*	1.5µM*	?	22µM*
COc1ccc(NC(=O)COC(=O)C(CC(C)C)N2C(=O)C3CC=CCC3C2=O)cc1Cl (centres undefined)	22µM*	?	-3%	-3%	26%
Cc1ccc(C2CN(C)C3(C(=O)Nc4ccccc43)C23COc2ccccc2C3=O)cc1 (centres undefined)	-5%	-14%	9%	20%	2%
CCN(CC)c1ccc(NC(=O)CSc2ccsc2[N+](=O)[O-])c(C)c1	-10%	15µM*	24µM*	27%[10 µM]	-27%
O=c1c(-c2cccs2)nc2cncnc2n1C1CC1	-10%	?	.	-9%	7%
COc1cccc(CN2CCC2(C)C(=O)Nc2ccc(C)c(O)c2)c1F (centres undefined)	.	.	-2%	.	.

Compound activity deposited in PubChem by National Center for Advancing Translational Sciences (NCATS).
